Results reported in PubChem BioAssay (NCATS).
Several values for one entry are separate records, joined by “and”; a condition that tells them apart may be missing. Equal entries are not always repeated. Results filed as inconclusive are left out. Activity calls are given as the source filed them. The call rests on the fitted dose curve; in most records, active means well fitted curve in the direction sought with a large enough effect; inconclusive means small, poorly fitted or top-dose-only effect, or another doubt; inactive means no such curve, though single readings can be large; an effect the other way counts as inactive or inconclusive.
Potency means the concentration at half of the fitted maximal effect.

Each compound was assayed against Cellular tumor antigen p53 (Homo sapiens) (UniProt P04637) (assay: Primary qHTS for small molecule compounds that upregulate eGFP-tagged delta133p53alpha (in N-terminal) cells. (AID 2060322; further: nearly all actives have a fitted effect of over 75% in size;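 on activation: 0% = DMSO vehicle and 100% = reference activator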)). Details: NCI-H358 eGFP-delta133p53alpha fluorescence, 24 h; activation: stronger effect = higher value.
Chain of Cellular tumor antigen p53 (Homo sapiens) (P04637 whole entry, looked up): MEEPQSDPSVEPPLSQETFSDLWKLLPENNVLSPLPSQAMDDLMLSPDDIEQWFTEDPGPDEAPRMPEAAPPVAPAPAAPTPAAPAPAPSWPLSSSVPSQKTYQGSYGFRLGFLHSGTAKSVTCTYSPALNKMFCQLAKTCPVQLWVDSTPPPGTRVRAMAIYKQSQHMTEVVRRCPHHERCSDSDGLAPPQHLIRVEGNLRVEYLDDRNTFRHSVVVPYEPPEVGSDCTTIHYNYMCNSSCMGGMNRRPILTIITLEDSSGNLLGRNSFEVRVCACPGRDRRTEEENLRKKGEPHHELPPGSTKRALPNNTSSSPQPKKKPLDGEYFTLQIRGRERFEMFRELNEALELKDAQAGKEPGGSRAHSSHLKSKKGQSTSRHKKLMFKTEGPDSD
Procedure, shortened: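 NCI-H358 cells pre-induced 24 h with 10 ng/ml doxycycline to express N-terminal eGFP-delta133p53alpha, then dosed 24 h at 37C without doxycycline; fixed, Hoechst-stained, GFP intensity by laser scanning cytometry, normalized to DMSO (0%) and 57.5 uM 5-azacytidine (100%).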
`O=c1[nH]c2cc(Cl)ccc2c(O)c1-c1ccc(Oc2ccccc2)cc1` was tested, and the activation was 23.6% (inactive). With `Cc1cc(NC(=O)Nc2ccc3c(ccn3C)c2)sn1` the activation was 51% (inactive). `CCSC(=N)N` was tested, and the activation was -32.7% (inactive). With `Cc1nc(N=Nc2ccc(S(=O)(=O)O)cc2S(=O)(=O)O)c(COP(=O)(O)O)c(C=O)c1O` the activation was -9.78% (inactive). With `CN(C)CCCN1c2ccccc2CCc2ccccc21` the activation was -0.565% (inactive) and -9% (inactive). In the case of `CN(C)CCCN1c2ccccc2Sc2ccccc21`, the activation is reported as 2.51% (inactive) and 16.3% (inactive). For `Clc1ccc(N2CCN(Cc3cc4ccccn4n3)CC2)cc1`, the activation was -21.6% (inactive). `CNC1(C)C2CCC(C2)C1(C)C` (stereo not given) was tested, and the activation was -45.5% (inactive). With `Cc1nc(N=Nc2ccc(C(=O)O)cc2)c(COP(=O)(O)O)c(C=O)c1O` the activation was -2.63% (inactive). `CCCCNc1c(C(=O)OCC)c(C)nc2c1cnn2CC` was tested, and the activation was 8.47% (inactive) and 3.05% (inactive). `Cn1cc(C2=C(c3ccc(Cl)cc3Cl)C(=O)NC2=O)c2ccccc21` was tested, and the Potency was 10.7 µM (active). With `COc1cc(OC)cc(-c2cc3cnc(N)nc3nc2NC(=O)NC(C)(C)C)c1` the activation was 5.06% (inactive). With `Nc1ccc(S(=O)(=O)Nc2ccnn2-c2ccccc2)cc1` the activation was 12.6% (inactive) and 48.1% (inactive) and -20.4% (inactive). In the case of `COc1ccc(-c2ccc(N)[n+](CCCC(=O)O)n2)cc1`, the activation is reported as -20% (inactive). With `O=C(CCCCCN1CCN(c2ccccc2-c2ccccc2)CC1)NC1CCCc2ccccc21` (stereo not given) the activation was -20.9% (inactive). With `O=c1onc2n1-c1cc(Br)ccc1OC2` the activation was -18.5% (inactive). In the case of `CCc1cccc(N(C)C(N)=Nc2cccc3ccccc23)c1`, the activation is reported as 19.2% (inactive). With `Nc1nc2ccc(Cl)cc2n2c(-c3ccccc3)nnc12` the activation was -21.3% (inactive). `CC(=O)O[C@H]1CC2(C)[C@@H](C[C@@H](O)[C@H]3[C@@]4(C)CC[C@@H](O)[C@@H](C)[C@@H]4CC[C@@]32C)C1=C(CCC=C(C)C)C(=O)O` (stereo not given in full) was tested, and the activation was -11.4% (inactive). In the case of `CC[N+](CC)(CC)CC(=O)Nc1c(C)cccc1C`, the activation is reported as -4.9% (inactive). In the case of `c1cnc2c(c1)ccc1cccnc12`, the activation is reported as -78.4% (inactive). With `O=C(O)CCC(=O)N1CCCC1C(=O)O` (stereo not given) the activation was 8.81% (inactive). With `CNCCCC1c2ccccc2C=Cc2ccccc21` the activation was -1.67% (inactive) and -3.36% (inactive). `N[C@H](C(=O)O)[C@H]1C[C@@H]1C(=O)O` was tested, and the activation was 6.82% (inactive). `C=C1C[C@@]23CC[C@H]4[C@@](C)(CCC[C@@]4(C)C(=O)O)[C@@H]2CC[C@]1(O)C3` was tested, and the activation was 9.04% (inactive). With `C[C@H](CS)C(=O)N1CCC[C@H]1C(=O)O` the activation was 1.67% (inactive) and -24.1% (inactive). In the case of `NCCS`, the activation is reported as -9.6% (inactive) and 3.67% (inactive). With `Nc1ncnc2c1ncn2C1CCCO1` (stereo not given) the activation was 9.27% (inactive). With `CO[C@H]1O[C@@H]2O[C@]3(C)CC[C@@H]4[C@@H](C)CC[C@H]([C@H]1C)[C@]24OO3` the activation was -13% (inactive). For `CNCCC(Oc1ccccc1C)c1ccccc1` (stereo not given), the activation was -12.7% (inactive). In the case of `CC1CCN=C(N)S1` (stereo not given), the activation is reported as -24.3% (inactive). With `Nc1ccc(N2C(=O)c3ccccc3C2=O)c(Cl)c1` the activation was -1.82% (inactive). With `Nc1nc(Nc2ccccc2)nc2c1ncn2[C@@H]1O[C@H](CO)[C@@H](O)[C@H]1O` the activation was 8.56% (inactive). `CCCNCC(O)COc1ccccc1C(=O)CCc1ccccc1` (stereo not given) was tested, and the activation was 15% (inactive) and -5.02% (inactive) and 3.52% (inactive). For `CC(=O)/C(C)=N/O`, the activation was -2.27% (inactive). `CCn1c(=O)[nH]c2cc(Cl)c(Cl)cc21` was tested, and the activation was -55.4% (inactive). In the case of `Nc1nc(SCc2ccc([N+](=O)[O-])cc2)c2ncn([C@@H]3O[C@H](CO)[C@@H](O)[C@H]3O)c2n1`, the activation is reported as -3.28% (inactive). `O=C(O)C1CN(CCCP(=O)(O)O)CCN1` (stereo not given) was tested, and the activation was -32.5% (inactive). In the case of `C/C(=C\c1ccc(C(=O)O)cc1)c1ccc2c(c1)C(C)(C)CCC2(C)C`, the activation is reported as -14.6% (inactive). For `C=CC[C@H](N)C(=O)O`, the activation was -35.4% (inactive).

What follows are compounds tested against Cellular tumor antigen p53 (Homo sapiens) (UniProt P04637) (assay: Primary qHTS for small molecule compounds that upregulate eGFP-tagged delta133p53alpha (in C-terminal) cells. (AID 2060324)). Details: NCI-H358 delta133p53alpha-eGFP (C-terminal tag), GFP fluorescence imaging, 24 h; series mostly up to 57.5 µM.
Procedure, shortened: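 C-terminal eGFP-tagged delta133p53alpha NCI-H358 line; dox-induced (100 ng/ml, 24 h) then plated without dox; compounds pinned in titration, 24 h 37 °C/5% CO2; PFA fix, Hoechst nuclei; GFP by LSC.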
With `O=c1[nH]c2cc(Cl)ccc2c(O)c1-c1ccc(Oc2ccccc2)cc1` the Potency was “inactive”. With `Cc1cc(NC(=O)Nc2ccc3c(ccn3C)c2)sn1` the Potency was “inactive”. `CCSC(=N)N` was tested, and the Potency was “inactive”. For `Cc1nc(N=Nc2ccc(S(=O)(=O)O)cc2S(=O)(=O)O)c(COP(=O)(O)O)c(C=O)c1O`, the Potency was “inactive”. With `CN(C)CCCN1c2ccccc2CCc2ccccc21` the Potency was “inactive”. `CN(C)CCCN1c2ccccc2Sc2ccccc21` was tested, and the Potency was “inactive”. For `Clc1ccc(N2CCN(Cc3cc4ccccn4n3)CC2)cc1`, the Potency was “inactive”. `CNC1(C)C2CCC(C2)C1(C)C` (stereo not given) was tested, and the Potency was “inactive”. For `Cc1nc(N=Nc2ccc(C(=O)O)cc2)c(COP(=O)(O)O)c(C=O)c1O`, the Potency was “inactive”. In the case of `CCCCNc1c(C(=O)OCC)c(C)nc2c1cnn2CC`, the Potency is reported as “inactive”. In the case of `Cn1cc(C2=C(c3ccc(Cl)cc3Cl)C(=O)NC2=O)c2ccccc21`, the Potency is reported as 2.39 µM (active). `COc1cc(OC)cc(-c2cc3cnc(N)nc3nc2NC(=O)NC(C)(C)C)c1` was tested, and the Potency was “inactive”. In the case of `Nc1ccc(S(=O)(=O)Nc2ccnn2-c2ccccc2)cc1`, the Potency is reported as “inactive”. With `COc1ccc(-c2ccc(N)[n+](CCCC(=O)O)n2)cc1` the Potency was “inactive”. `O=C(CCCCCN1CCN(c2ccccc2-c2ccccc2)CC1)NC1CCCc2ccccc21` (stereo not given) was tested, and the Potency was “inactive”. With `O=c1onc2n1-c1cc(Br)ccc1OC2` the Potency was “inactive”. For `CCc1cccc(N(C)C(N)=Nc2cccc3ccccc23)c1`, the Potency was “inactive”. In the case of `Nc1nc2ccc(Cl)cc2n2c(-c3ccccc3)nnc12`, the Potency is reported as “inactive”. `CC(=O)O[C@H]1CC2(C)[C@@H](C[C@@H](O)[C@H]3[C@@]4(C)CC[C@@H](O)[C@@H](C)[C@@H]4CC[C@@]32C)C1=C(CCC=C(C)C)C(=O)O` (stereo not given in full) was tested, and the Potency was “inactive”. For `CC[N+](CC)(CC)CC(=O)Nc1c(C)cccc1C`, the Potency was “inactive”. With `c1cnc2c(c1)ccc1cccnc12` the Potency was “inactive”. `O=C(O)CCC(=O)N1CCCC1C(=O)O` (stereo not given) was tested, and the Potency was “inactive”. `CNCCCC1c2ccccc2C=Cc2ccccc21` was tested, and the Potency was “inactive”. `N[C@H](C(=O)O)[C@H]1C[C@@H]1C(=O)O` was tested, and the Potency was “inactive”. `C=C1C[C@@]23CC[C@H]4[C@@](C)(CCC[C@@]4(C)C(=O)O)[C@@H]2CC[C@]1(O)C3` was tested, and the Potency was “inactive”. For `C[C@H](CS)C(=O)N1CCC[C@H]1C(=O)O`, the Potency was “inactive”. In the case of `NCCS`, the Potency is reported as “inactive”. `Nc1ncnc2c1ncn2C1CCCO1` (stereo not given) was tested, and the Potency was “inactive”. For `CO[C@H]1O[C@@H]2O[C@]3(C)CC[C@@H]4[C@@H](C)CC[C@H]([C@H]1C)[C@]24OO3`, the Potency was “inactive”. `CNCCC(Oc1ccccc1C)c1ccccc1` (stereo not given) was tested, and the Potency was “inactive”. In the case of `CC1CCN=C(N)S1` (stereo not given), the Potency is reported as “inactive”. With `Nc1ccc(N2C(=O)c3ccccc3C2=O)c(Cl)c1` the Potency was “inactive”. For `Nc1nc(Nc2ccccc2)nc2c1ncn2[C@@H]1O[C@H](CO)[C@@H](O)[C@H]1O`, the Potency was “inactive”. In the case of `CCCNCC(O)COc1ccccc1C(=O)CCc1ccccc1` (stereo not given), the Potency is reported as “inactive”. For `CC(=O)/C(C)=N/O`, the Potency was “inactive”. For `CCn1c(=O)[nH]c2cc(Cl)c(Cl)cc21`, the Potency was “inactive”. For `Nc1nc(SCc2ccc([N+](=O)[O-])cc2)c2ncn([C@@H]3O[C@H](CO)[C@@H](O)[C@H]3O)c2n1`, the Potency was “inactive”. With `O=C(O)C1CN(CCCP(=O)(O)O)CCN1` (stereo not given) the Potency was “inactive”. For `C/C(=C\c1ccc(C(=O)O)cc1)c1ccc2c(c1)C(C)(C)CCC2(C)C`, the Potency was “inactive”. `C=CC[C@H](N)C(=O)O` was tested, and the Potency was “inactive”.
